According to PubChem BioAssay AID1030 (National Center for Advancing Translational Sciences (NCATS), 2008):
The whole screen tested about 220,000 compounds, of which about 16,000 (7.3%) were called active. About 25% were inconclusive and are not listed. The sample holds actives, similar compounds and a random draw of the others, so the mix is not that of the screen. The call rests on the fitted dose curve; in most records, active means well fitted inhibition curve with a large enough effect (not every such curve was filed as active); inconclusive means small, poorly fitted or top-dose-only effect, or another doubt; inactive means no such curve, though single readings can be large or run the other way.

Biological target: Aldehyde dehydrogenase 1A1 (Homo sapiens) (UniProt P00352)
Test: qHTS Assay for Inhibitors of Aldehyde Dehydrogenase 1 (ALDH1A1);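 on activity, negative = inhibition: plate controls were no enzyme wells and a reference inhibitor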
Settings: Purified ALDH1A1, NADH fluorescence, propionaldehyde substrate; series mostly up to 75.3 µM; activity, negative = inhibition: at the top concentration
Potency means the concentration at half of the fitted maximal effect.

Aldehyde dehydrogenase 1A1 (Homo sapiens), sequence (P00352 whole entry, looked up): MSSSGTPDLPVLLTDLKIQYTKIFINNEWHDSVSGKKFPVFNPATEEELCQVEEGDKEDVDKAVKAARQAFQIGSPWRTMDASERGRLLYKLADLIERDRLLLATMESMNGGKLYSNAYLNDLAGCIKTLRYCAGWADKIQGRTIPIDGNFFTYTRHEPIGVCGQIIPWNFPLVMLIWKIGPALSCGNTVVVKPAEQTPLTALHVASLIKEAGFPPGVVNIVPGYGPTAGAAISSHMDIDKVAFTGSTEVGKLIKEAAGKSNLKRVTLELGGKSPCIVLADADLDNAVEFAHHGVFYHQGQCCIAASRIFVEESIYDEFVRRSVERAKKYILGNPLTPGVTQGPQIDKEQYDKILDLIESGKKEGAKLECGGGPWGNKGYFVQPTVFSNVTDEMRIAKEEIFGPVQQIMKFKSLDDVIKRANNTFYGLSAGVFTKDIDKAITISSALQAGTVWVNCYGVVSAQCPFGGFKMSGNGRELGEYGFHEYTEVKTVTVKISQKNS

activity, negative = inhibition, inactive:
CCOC(=O)C1CCN(c2ccc(C(=O)O)cc2[N+](=O)[O-])CC1 2.01%
Cc1ccccc1CC1(CO)CCCN(C(=O)c2cc(-c3ccccc3)no2)C1 (centres undefined) 6.3%
Cn1cc(CCC(=O)NCc2ccc3c(c2)OCO3)c2ccccc21 -4.4%
COc1ccc(N2C(=O)/C(=C\c3ccco3)N=C2SCC(N)=O)cc1Cl -13.6%
COCC1CCCN(Cc2nc(-c3ccc4c(c3)OCO4)no2)C1 (centres undefined) 4.51%
COC(c1ccccc1)c1nnc(CCC(=O)N2CCN(CCOc3ccccc3)CC2)o1 (centres undefined) 6.64%
Cc1nc2ccccc2c(=O)n1CCCn1ccnc1 12.8%
COc1ccc(C2C(C(=O)Nc3ccccc3OC)=C(C)Nc3nnnn32)c(OC)c1 (centres undefined) -14.3%
O=C(CSc1ccc([N+](=O)[O-])cn1)Nc1ccc(N2CCOCC2)cc1 -1.5%
CN1CCN(CCC(=O)N/N=C/C=C2\N(C)c3ccccc3C2(C)C)CC1 3.13%
S=C(NN=C1CCN(Cc2ccccc2)CC1)NC1CCCCC1 -10.8%
Cc1ccc(NCc2n[nH]c(=S)n2-c2ccccc2)cc1Cl -12.3%
COC(=O)C(C)C1Sc2ccccc2NC1=O (centres undefined) -1.81%
COC/C=C/C1=CC2=CC(=O)C(C)(OC(=O)CCC(=O)OC)C(=O)C2=CO1 (centres undefined) -2.86%
Cc1ccc(NC(=O)CC2C(=O)N(Cc3ccccc3)C(=S)N2NC(=O)c2cccc(F)c2)c(C)c1 (centres undefined) 2.55%
C=CCC(C)(O)c1ccco1 (centres undefined) 12.8%
COc1ccccc1NC(=O)C1=C(C)NC(=O)NC1c1ccc(C)s1 (centres undefined) 0.535%
O=C(NCCc1ccccn1)c1cccnc1Oc1ccc(Cl)cc1 9.99%
CCOP(=O)(OCC)C(Nc1ccc([N+](=O)[O-])cc1)c1ccc(Cl)cc1 (centres undefined) 2.42%
C=CCn1c(=S)sc2c(=O)[nH]c(C)nc21 -7.18%
CN(C)NC(=O)c1csnc1-c1c(Cl)cccc1Cl 7.95%
CC(=O)CCC(=O)c1ccc2ccccc2c1 -5.73%
CCn1cc(-c2cc(C(=O)O)on2)c(C)n1 1.42%
O=C(O)CSc1nccc2ccccc12 9.04%
Cc1[nH]nc(SCC(=O)NCC(C)C)c1[N+](=O)[O-] -13.8%
CCCN(CCC)CCCNC(=O)CNC(=O)c1nn(-c2ccc(OC)cc2)c(=O)c2ccccc12 -5.06%
COc1ccc(CCNC(=O)Cn2c(=O)n(CC3CCCO3)c(=O)c3ccccc32)cc1OC (centres undefined) 0.6%
Cc1cccc(N2C(=O)C3C(c4ccccc4)OC4(C(=O)c5ccccc5C4=O)C3C2=O)c1 (centres undefined) -1.19%
Cc1ccc(C)c(Cn2cnc3c(oc4ccccc43)c2=O)c1 2.37%
COc1ccc(-c2nn(-c3ccccc3)cc2/C=C\C(=O)N2CCOCC2)cc1[N+](=O)[O-] 10.2%
COC(=O)Cc1c(O)ccn(Cc2cccc(C(F)(F)F)c2)c1=O -4.24%
COc1ccc(OCC(=O)Nc2ccc(N3CCC(C)CC3)cc2)cc1 9.23%
CN(C(=O)CSc1nnc(Nc2ccccc2)s1)C1CCS(=O)(=O)C1 (centres undefined) -0.527%
Cc1cccc(S(=O)(=O)CC(=O)Nc2nc(-c3ccccc3)cs2)c1 -11.9%
COc1ccc(/C=N/NC(=O)c2cccc(C(F)(F)F)c2)cc1 143%
CCOC(=O)c1c(NC(=O)C2(C)Cc3ccccc3C(=O)O2)sc2c1CCCC2 (centres undefined) 23.1%
CCC1S/C(=N/N=C/c2ccco2)NC1=O (centres undefined) -11.9%
CCC(C(=O)NCc1ccc(OC)cc1)n1nc(C)n2c(cc3occc32)c1=O (centres undefined) -10.2%
O=C(CN1CCCCC1)Nc1ccccc1Cl 14.8%
O=C(Cc1cccc2ccccc12)NCCC1=CCCCC1 -7.28%
Cc1c(NC(=O)CCCOc2ccccc2)cccc1[N+](=O)[O-] -17.8%
COC(=O)c1ccc(COC(=O)c2cnccn2)cc1 11.2%
Cc1ccc(-c2csc(NC(=O)Cn3[nH]c(=O)c4ccccc4c3=O)n2)cc1 3.41%
CCOc1ccc(Nc2nc(Cc3nnc(SCC(=O)NC4CCCC4)n3C)cs2)cc1 -1.4%
O=C(C1=C[C@H](C2CC2)C[C@H](OCc2ccc(CO)cc2)O1)N1CCN(Cc2ccccc2)CC1 -3.33%
Fc1ccccc1N=C1Nc2cccc3cccc1c23 2%
C#CCOCCOCCOCCNc1nc(N2CCN(C(=O)[C@H](Cc3ccc(O)cc3)n3cc(C(N)CC(C)C)nn3)CC2)nc(N2CCN(C(=O)[C@H](CCC(=O)O)n3cc(C(N)[C@H](C)CC)nn3)CC2)n1 (some centres undefined) 6.03%
FC(F)(F)c1ccnc(Oc2ccc(C3=NCCS3)cc2)c1 -6.21%
O=C1OCC2=C1C(c1ccccc1)CC(=O)N2c1cccc(F)c1 (centres undefined) 2.06%
CC(Sc1nnc2c(n1)C1CCC2(C)C1(C)C)C(=O)Nc1ccccc1 (centres undefined) -8.04%
Cc1ccnc(NC(=O)c2ccco2)n1 -4.29%
CC(C(=O)O)n1cnc2sc3c(c2c1=O)CCCC3 (centres undefined) 4.67%
CC(C)C(O)C1CCN(Cc2nc(Cc3ccccc3Cl)no2)CC1 (centres undefined) -0.592%
CC(C)(C)C1CCc2c(sc3nc(SCC(N)=O)nc(N)c23)C1 (centres undefined) -2.86%
COc1ccc(N2CCN(c3ccc([N+](=O)[O-])cc3Cl)CC2)cc1 4.73%
COCCN(Cc1nc(-c2ccc(C(F)(F)F)cc2)no1)C(C)C -1.16%
O=c1[nH]c2c(c(=O)n1Cc1ccccc1)CCC2 -3.17%
O=C(Cl)c1ccccc1[N+](=O)[O-] 0.329%
CCC1SC(CC)C(=O)N(CC(=O)NC2CCCCC2)C1=O (centres undefined) -2.09%
O=C(CCn1ccc([N+](=O)[O-])n1)Nc1nccs1 1.26%
COc1ccc(NC(=O)CN(C)CC(=O)Nc2cccc(C(F)(F)F)c2)cc1 -9.9%
Cc1ccc(S(=O)(=O)N(C)C)cc1NC(=O)COC(=O)c1c(C)noc1C 10.9%
O=C(Nc1cccc(OCC(=O)N2CCOCC2)c1)C1CCCCC1 4.85%
CC1CN(Cc2nc3c(c(=O)n(C)c(=O)n3C)n2Cc2cccc(Cl)c2)CC(C)O1 (centres undefined) 2.02%
O=C(CCCNS(=O)(=O)c1cccc2nsnc12)NCCN1CCN(c2ccccc2F)CC1 -3.87%
CC1Cc2cc(/C(O)=C3\C(=O)C(=O)N(CCN4CCOCC4)C3c3ccccc3F)ccc2O1 (centres undefined) -4.31%
CC(=O)N(CN1C(=O)C2C3C=CC(C3)C2C1=O)c1cccc(Cl)c1 (centres undefined) 0.697%
Cc1cc(C(F)(F)F)c(C#N)c(SCC(=O)NC2CC2)n1 10.4%
Cc1ccc(Cl)cc1NC(=O)c1ccccn1 3.34%
COc1cccc(CN(C)CC(=O)NCc2ccccc2Cl)c1OC 0.824%
Cc1cc(C)nc(N/N=C/c2c(C)oc3ccccc23)n1 1.58%
CC(=O)Nc1nc2ccccc2n1Cc1ccc(C)cc1 0.717%
Cc1cc(C(=O)OCC(=O)NCc2ccco2)c(C)n1-c1ccccc1 -9.68%
COc1ccc(-c2nnc3ccc(SCc4ccccc4)nn23)cc1 26.6%
O=C(CSc1ccc2nnc(-c3ccccc3)n2n1)N1CCCc2ccccc21 -10.2%
O=C1CCC(CCC(=O)N2CCCC(C(=O)c3ccc(Cl)cc3)C2)=NN1 (centres undefined) 17.7%
CC1CC(C)CN(S(=O)(=O)c2ccc(C(=O)NN3CCOCC3)cc2)C1 (centres undefined) -5.98%
CCCN(CC(=O)Nc1ccc(OC)c(OC)c1)CC(=O)Nc1ccc(F)c(F)c1F -1.85%
O=c1cc(O)nc(SCc2ccccc2Cl)[nH]1 1.42%
O=C(Nc1cccc2cccnc12)c1cccc(N2C(=O)CCC2=O)c1 -7.93%
COC(=O)C1=C(C(=O)OC)[C@@H]2Nc3ccccc3[C@@]23C[C@@H](C(=O)OC)N(S(=O)(=O)c2ccc([N+](=O)[O-])cc2)C3=N1 -1.68% [at 13.5 µM]
COc1cc(OC)cc(-c2nnc(SCC(=O)Nc3ccc(C(=O)O)cc3)s2)c1 -8.2%
Cc1ccccc1-n1c(C)cc(/C=C2\NC(=O)NC2=O)c1C 0.873%
Cc1nc2cnc(Nc3ccccc3)nc2n(C[C@H]2CCCO2)c1=O 8.56%
CCCCCCCCCCCCC(NC(C)=O)(C(=O)OCC)C(=O)OCC 2.57%
CC(=O)N1CCN(CCN=CC2=C(O)CC(C)(C)CC2=O)CC1 -14.2%

Potency, active:
CC(C)(C)c1cc(CN2CCN(CCC#N)CC2)cc(C(C)(C)C)c1O 7.08 µM
Oc1ccc(N=Cc2sc3ccccc3c2Cl)cc1 15 µM
CCn1cc(C(=O)NCCCN2CCCCCC2)c(=O)c2cc(S(=O)(=O)N3CCc4ccccc4C3)ccc21 7.94 µM
COc1ccc(NS(=O)(=O)c2ccc(NC(=S)NC(=O)CC(C)C)cc2)cc1 12.6 µM
Cc1cc(C(=O)COC(=O)c2cccs2)c(C)n1-c1c(C)n(C)n(-c2ccccc2)c1=O 20 µM
CN(C)c1ccc(/C=N\S(=O)(=O)c2ccccc2)cc1 0.708 µM
Cc1cccc(N2CCN(c3ccc(NC(=O)/C=C\C(=O)O)cc3)CC2)c1 25.1 µM
CCc1nnc(NS(=O)(=O)c2ccc(NC(=S)NC(=O)/C=C/c3cccs3)cc2)s1 12.6 µM
COc1cc(/C=C2/C(=O)ON=C2C)ccc1OCc1cccc(F)c1 10 µM
CCOC(=O)CN(C)S(=O)(=O)c1ccc(-c2cc(C(=O)OC)sc2C(F)(F)F)cc1 5.97 µM
O=C(Nc1ccccc1Cl)/C(Cl)=C(\Cl)S(=O)c1ccccc1 (centres undefined) 10 µM
CCOc1ccc(S(=O)(=O)NCCSc2ccccc2)cc1 6.31 µM
O=C(CSC1=Nc2ccccc2C2=NC(CC(=O)NCc3ccco3)C(=O)N12)NCc1ccco1 (centres undefined) 7.94 µM
O=C(NCc1ccco1)c1sc2cccc(F)c2c1Cl 28.2 µM
COC(=O)c1ccccc1SC1CC(=O)N(c2cccc(C)c2)C1=O (centres undefined) 17.8 µM
CCOc1ccc(N2C(=O)/C(=C/c3ccc(C)o3)N(C)C2=S)cc1 7.94 µM
COc1cc(/C=C/C2=CC(C)(C)NC(=S)N2)cc(OC)c1OC 3.98 µM
CC(C)CC[n+]1ccn(C2=C([O-])c3ccccc3C(=O)/C2=N\S(=O)(=O)c2ccccc2)c1 8.91 µM
